Assay outcomes from PubChem.
A selection: hits, their analogues and other compounds. The true share with any hit is near 3.9%.
p53null 32C kill = qHTS Screen for Compounds that Selectively Target Cancer Cells with p53 Mutations: Cytotoxicity of p53 Null Cells at the Permissive Temperature | H1299-neo p53 null cells, ATP luminescence, 24 h, 32C | AID 903, 2007 | hit rate 0.62% among 55,000 | Potency, µM (highest dose often 46.1 µM), inactives show at the top dose activity change, negative = cytotoxicity, hits mostly cytotoxic;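 also: potency is read from the fitted curve at half-maximal effect; 0% = DMSO only and -100% = full killing by 100 µM tamoxifen; nearly all actives have a fitted effect of over 55% in size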
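Overnight 37C seeding (600 cells/well) of H1299-neo preceded a 24 hr, 32C exposure to compounds up to 46 uM. ATP levels, read by luminescence after 20 min at RT, indicated surviving cells.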
NTMT1 inhibitor = Primary qHTS for Inhibitors of N-terminal methyltransferase 1 (NTMT1): MTaseGlo Assay. N-terminal Xaa-Pro-Lys N-methyltransferase 1 (Homo sapiens), Q9BV86. NTMT1 MTase-Glo SAH luminescence, purified enzyme. Potency, µM (series often up to 114 µM), without a hit: at the top dose activity change, negative = inhibition, hits mostly inhibitors. hit rate 2.5% among 59,000;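 also: potency is read from the fitted curve at half-maximal effect; plate controls were DMSO vehicle for no effect and no enzyme for full effect; nearly all actives have a fitted effect of over 65% in size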
Target sequence (Q9BV86 whole entry, looked up): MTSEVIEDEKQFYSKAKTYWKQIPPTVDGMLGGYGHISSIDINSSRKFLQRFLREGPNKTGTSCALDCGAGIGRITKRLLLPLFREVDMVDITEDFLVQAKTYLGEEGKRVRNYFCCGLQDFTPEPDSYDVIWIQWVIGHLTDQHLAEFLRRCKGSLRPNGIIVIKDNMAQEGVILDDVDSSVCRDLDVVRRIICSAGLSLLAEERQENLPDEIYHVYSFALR
DRV1 agonist = qHTS for Agonists of Human Resolvin D1 Receptor DRV1; Probable G-protein coupled receptor 32 (Homo sapiens), O75388; CHO-K1 GPR32 beta-arrestin PathHunter luminescence, 90 min; zero percent set by DMSO-only wells; activation, % at 76.9 µM; hit rate 2.5% among 48,000;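 active = activation of at least 60% and not above a set upper limit, about 1 call in 100 departs from these limits; inconclusive = activation of 40% to 60%, or above that upper limit; inactive = activation under 40%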; also: 0% is about no effect
Target sequence (O75388 whole entry, looked up): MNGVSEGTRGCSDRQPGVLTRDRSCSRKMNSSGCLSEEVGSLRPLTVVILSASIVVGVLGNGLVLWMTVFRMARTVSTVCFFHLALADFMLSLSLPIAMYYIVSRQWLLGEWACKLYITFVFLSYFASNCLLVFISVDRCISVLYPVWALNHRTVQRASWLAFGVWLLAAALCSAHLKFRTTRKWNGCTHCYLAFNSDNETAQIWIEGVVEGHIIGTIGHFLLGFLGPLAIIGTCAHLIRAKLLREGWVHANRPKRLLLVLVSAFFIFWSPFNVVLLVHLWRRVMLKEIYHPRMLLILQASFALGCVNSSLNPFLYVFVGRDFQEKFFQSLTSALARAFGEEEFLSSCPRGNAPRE
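Luminescent readout of beta-Gal complementation quantifies ligand-induced beta-arrestin association with GPR32 in CHO-K1 cells; 90 min compound incubation at 37 °C, detection 1 h at room temperature.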
FH mod = Identification of activators of human fumarate hydratase by quantitative high-throughput screening; Fumarate hydratase, mitochondrial (Homo sapiens), P07954; FH coupled MDH/diaphorase resazurin fluorescence, 15 min; Potency, µM (doses to about 79.9 µM), for inactives: top-dose activity change, negative = inhibition, hits mostly inhibitors; hit rate 0.22% among 54,000; AID 1347055, 2019; also: potency is read from the fitted curve at half-maximal effect; % is scaled to controls: 0 for no effect and ±100 for the full control effect; the screen sought activators but most active calls are inhibition curves; nearly all actives have a fitted effect of over 45% in size
GALC G270D up = A Novel Cell-Based Assay to Identify Small Molecules for B -Galactocerebrosidase. 145M-Twi-hGALC-G270D cells (Twitcher mouse brain line with human GALC G270D), HMU-beta-Gal fluorescence, 48 h. hit rate 0.1% among 45,000. Potency, µM (doses to about 57.5 µM), hits mostly activators. P54803. AID 1159614, 2016; also: potency is read from the fitted curve at half-maximal effect; 0% is about no effect; nearly all actives have a fitted effect of over 65% in size
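Mutant human GALC (G270D), stably expressed in a Twitcher mouse brain cell line lacking endogenous GALC, is measured in live-treated cells via 6-hexadecanoylamino-4-methylumbelliferyl-β-galactoside hydrolysis (0.1 mM final, pH 5.2) with fluorescent detection.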
p53null 39C kill = qHTS Screen for Compounds that Selectively Target Cancer Cells with p53 Mutations: Cytotoxicity of p53 Null Cells at the Nonpermissive Temperature; AID 904, 2007; H1299 p53-null (neo) cells, 39C, ATPlite viability, 24 h; Potency, µM (titrated, usually from 46.1 µM), for the others: at the top dose activity, negative = cell killing, hits mostly cytotoxic; hit rate 0.97% among 55,000;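 also: potency is read from the fitted curve at half-maximal effect; 0% = DMSO only and -100% = full killing by 100 µM tamoxifen; nearly all actives have a fitted effect of over 50% in size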
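Temperature-shift cytotoxicity format: compound titrations on p53-null or A138V-expressing H1299 cells held 24 hr at 39C, cell ATP then measured, AC50 from Hill model.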
* hit, by the source's call; ! = a repeat was not active; [ ] = remark or other dose. Unless noted, calls follow the shape of the dose curve; as a rule, active = well fitted curve in the direction sought with a large enough effect; inconclusive = small, poorly fitted or top-dose-only effect, or another doubt; inactive = no such curve, though single readings can be large; an effect the other way counts as inactive or inconclusive.

Results for CCCOCc1cc(CN2CCN(c3cccc(Cl)c3)CC2)c(O)c2ncccc12 ?
p53null 32C kill: -24%; NTMT1 inhibitor: 16%; DRV1 agonist: -7; FH mod: inconclusive; GALC G270D up: inactive; p53null 39C kill: 0.32µM*

How did C[C@H]1c2cccc(O)c2C(O)=C2C(=O)[C@]3(O)C(O)=C(C(N)=O)C(=O)[C@@H](N(C)C)[C@@H]3[C@@H](O)[C@@H]21 do in these assays?
NTMT1 inhibitor: inconclusive; DRV1 agonist: 11; FH mod: -9%[53.3 µM]; GALC G270D up: inactive

What do the screens show for `Cc1cc(NC(=O)c2ccco2)cc(-c2nc3ccccc3o2)c1O`?
p53null 32C kill: -7%; NTMT1 inhibitor: 29%; DRV1 agonist: 27; FH mod: -1%; GALC G270D up: inactive; p53null 39C kill: -18%

Results for NCCc1ccc(O)c(O)c1 ?
NTMT1 inhibitor: 32µM*!; DRV1 agonist: -1; FH mod: inconclusive; GALC G270D up: inconclusive

What do the screens show for `CCCCN1CC(c2nc3ccccc3n2CCCCOc2cccc(C)c2C)CC1=O` (stereo not drawn)?
p53null 32C kill: -3%; NTMT1 inhibitor: 29%; DRV1 agonist: 109*; FH mod: inconclusive; GALC G270D up: inactive; p53null 39C kill: -3%

Results for Oc1c(C(c2ccc(Cl)cc2Cl)N2CCOCC2)sc2nc(-c3ccco3)nn12 (stereo not drawn) ?
p53null 32C kill: 0%; NTMT1 inhibitor: 18%; DRV1 agonist: 90*; FH mod: -3%; GALC G270D up: inactive; p53null 39C kill: -4%

Results for CC(=O)NC1C(OC2CCC3(C)C(CCC4(C)C3CC=C3C5CC(C)(C)CCC5(C(=O)O)C(O)CC34C)C2(C)C)OC(CO)C(O)C1O (stereo not drawn) ?
NTMT1 inhibitor: 14%[12.6 µM]; FH mod: 5%[20.6 µM]

Results for Cc1cc2[nH]c(=O)c(=O)[nH]c2cc1S(=O)(=O)N1CCN(c2ccccc2)CC1 ?
p53null 32C kill: 4%; NTMT1 inhibitor: -24%; DRV1 agonist: 95*; FH mod: inconclusive; GALC G270D up: inactive; p53null 39C kill: 6%

Results for O=C(NC1CCCCC1)c1cccc(COCC(F)(F)F)c1 ?
p53null 32C kill: 2%; p53null 39C kill: -9%

What do the screens show for `CCc1ccc(CNCc2c(C(=O)O)n(Cc3cccc(F)c3)c3cc(OC)ccc23)cc1`?
p53null 32C kill: 7%; NTMT1 inhibitor: -1%; DRV1 agonist: 109*; FH mod: -20%; GALC G270D up: inactive; p53null 39C kill: inconclusive

How did Cc1ccc(/C=C/c2nc3ccccc3n2S(=O)(=O)c2cccc(Cl)c2)cc1 do in these assays?
p53null 32C kill: 3.2µM*; NTMT1 inhibitor: inconclusive; DRV1 agonist: 40; FH mod: -12%; GALC G270D up: inactive; p53null 39C kill: 3.2µM*

Results for CC(=O)Nc1sc2c(c1C(=O)O)CCNC2 ?
NTMT1 inhibitor: 7%

Results for O=C(Nc1ccccc1)NC1CCS(=O)(=O)C1 (stereo not drawn) ?
p53null 32C kill: 7%; p53null 39C kill: 0%

How did CCOc1ccc(NC(=O)c2sc3nc4c(cc3c2N)CCCCCC4)cc1 do in these assays?
p53null 32C kill: -16%; NTMT1 inhibitor: -4%; DRV1 agonist: 8; FH mod: -5%; GALC G270D up: inactive; p53null 39C kill: -14%

What do the screens show for `Nc1ccc2nc(-c3cccs3)[nH]c2c1`?
p53null 32C kill: inconclusive; p53null 39C kill: -20%

Results for Cc1cccc(Nc2nnc(-c3ccc(C)c(S(=O)(=O)N4CCN(C)CC4)c3)c3ccccc23)c1 ?
p53null 32C kill: 20%; NTMT1 inhibitor: 0%; DRV1 agonist: -23; FH mod: -9%; GALC G270D up: inactive; p53null 39C kill: 10µM*

How did CC(=O)Nc1ccc(NC(=O)c2cc(-c3ccc4c(c3)OCCO4)on2)cc1 do in these assays?
p53null 32C kill: inconclusive; NTMT1 inhibitor: -1%; DRV1 agonist: -5; FH mod: 7%; GALC G270D up: inactive; p53null 39C kill: inconclusive

How did COC(=O)c1ccc(C2Nc3c(C)cc(C)cc3C3C=CCC32)cc1 (stereo not drawn) do in these assays?
p53null 32C kill: -14%; NTMT1 inhibitor: 34%; DRV1 agonist: 79*; FH mod: -2%; GALC G270D up: inactive; p53null 39C kill: -7%

How did COCCN1CCC(C(=O)NO)(S(=O)(=O)c2ccc(Oc3ccc(OC(F)(F)F)cc3)cc2)CC1 do in these assays?
NTMT1 inhibitor: -1%[57.5 µM]; FH mod: 8%

What do the screens show for `Cn1nnc2c(N3CCN(c4cccc(C(F)(F)F)c4)CC3)ncnc21`?
p53null 32C kill: 1%; NTMT1 inhibitor: 4%; DRV1 agonist: -4; FH mod: 6%; GALC G270D up: inactive; p53null 39C kill: 9%

How did Cc1cnc(-c2ccccc2C(F)(F)F)nc1NCc1ccc(-c2cccnc2)cc1 do in these assays?
NTMT1 inhibitor: 28%

How did Cc1ccc(NC(=O)c2ccc(-c3nc4ccccc4[nH]3)cc2)cc1Br do in these assays?
NTMT1 inhibitor: -4%

Results for Cc1cc(C)nc(SCC(=O)Nc2ncc(Cc3cccc4ccccc34)s2)n1 ?
NTMT1 inhibitor: 3%[57.5 µM]; FH mod: -6%

Results for CCCCCn1c(=O)[nH]c2cc(C(=O)N3CCN(c4cccc(C)c4)C(C)C3)ccc2c1=O (stereo not drawn) ?
p53null 32C kill: -5%; NTMT1 inhibitor: inconclusive; DRV1 agonist: 104*; FH mod: -8%; GALC G270D up: inactive; p53null 39C kill: -8%

Results for Cc1ccc(NC(=O)CSc2nc(C)c(Cc3ccccc3)c(=O)[nH]2)cc1 ?
p53null 32C kill: 11%; NTMT1 inhibitor: 11%; DRV1 agonist: 63*; FH mod: -1%; GALC G270D up: inactive; p53null 39C kill: -1%

How did CCOC(=O)c1ccc(NC(=O)c2oc3ccc4c(c3c2C)C(=O)CC(C)(CC)O4)cc1 (stereo not drawn) do in these assays?
p53null 32C kill: inconclusive; NTMT1 inhibitor: -1%; DRV1 agonist: -2; FH mod: -7%; GALC G270D up: inactive; p53null 39C kill: 3.2µM*

How did O=c1c(-n2ccnn2)c[nH]n1-c1cc(N2CCOCC2)ncn1 do in these assays?
NTMT1 inhibitor: 3µM*!

How did O=C(NCc1ccccc1)c1ccc(NC(=O)N2CCSc3ncccc32)cc1 do in these assays?
p53null 32C kill: -5%; NTMT1 inhibitor: 89µM*; DRV1 agonist: -9; FH mod: -7%; GALC G270D up: inactive; p53null 39C kill: 4%

How did Cc1cc(Br)ccc1NC(=O)CN1C(=O)c2cccnc2Sc2ccccc21 do in these assays?
p53null 32C kill: -2%; NTMT1 inhibitor: 79µM*; DRV1 agonist: -3; FH mod: 4%; GALC G270D up: inactive; p53null 39C kill: -9%
